Bioassay records: PubChem BioAssay, National Center for Advancing Translational Sciences (NCATS)
HPGD inh = HPGD (human) dehydrogenase inhibition. Potency, µM, for the others: top-dose activity change, negative = inhibition, hits mostly inhibitors. P15428. 150,000 compounds, 4.3% hits. purified HPGD, NADH fluorescence kinetic, PGE2 substrate; active = well fitted inhibition curve with a large enough effect, not every such curve was filed as active; inconclusive = small, poorly fitted or top-dose-only effect, or another doubt; inactive = no such curve, though single readings can be large or run the other way; note: potency is the fitted concentration of half-maximal effect
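20 nM HPGD preincubated 15 min at room temperature with compound in 50 mM Tris-HCl pH 8, 0.01% Tween 20. Started with 1 mM NAD+ and 30 uM prostaglandin E2; NADH fluorescence (360/450 nm) read 5 times over 30-s intervals, last minus first.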
IMPase cell inh = cell-permeable inhibitors of inositol monophosphatase (IMPase). CHO-M1 cells, IP1 accumulation, HTRF TR-FRET ratio. 120,000 tested, under 10 active. inhibition (IP1 accumulation), % at 46.1 µM. P97697; active = well fitted curve in the direction sought with a large enough effect in the signal ratio, not every such curve was filed as active; inconclusive = small, poorly fitted or top-dose-only effect, or a change in a side signal; inactive = no such curve, though single readings can be large or run the other way; the % refers to the signal ratio;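 note: cells stimulated with carbachol in lithium chloride buffer; plate controls were DMSO basal wells for no effect and reference inhibitor wells for full effect; higher means more IMPase inhibition seen as more IP1 and lower FRET ratio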
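The IP-One HTRF competitive assay in carbachol-stimulated CHO-M1 cells quantifies cellular IP1. Compounds spanned up to 46 uM final, and activity is expressed as AC50 from concentration-response fits of the ratio and donor data.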
ALOX12 inhib = blocks human 12-lipoxygenase activity | purified 12-hLO, xylenol orange hydroperoxide absorbance | Potency, µM (titrated, usually from 57.1 µM), for the others: top-dose activity change, negative = inhibition, most hits filed as inhibitors | 150,000 compounds, 0.12% hits | AID 1452; note: potency is the fitted concentration of half-maximal effect; nearly all actives have a fitted effect of over 55% in size
Target sequence (P18054 whole entry, looked up): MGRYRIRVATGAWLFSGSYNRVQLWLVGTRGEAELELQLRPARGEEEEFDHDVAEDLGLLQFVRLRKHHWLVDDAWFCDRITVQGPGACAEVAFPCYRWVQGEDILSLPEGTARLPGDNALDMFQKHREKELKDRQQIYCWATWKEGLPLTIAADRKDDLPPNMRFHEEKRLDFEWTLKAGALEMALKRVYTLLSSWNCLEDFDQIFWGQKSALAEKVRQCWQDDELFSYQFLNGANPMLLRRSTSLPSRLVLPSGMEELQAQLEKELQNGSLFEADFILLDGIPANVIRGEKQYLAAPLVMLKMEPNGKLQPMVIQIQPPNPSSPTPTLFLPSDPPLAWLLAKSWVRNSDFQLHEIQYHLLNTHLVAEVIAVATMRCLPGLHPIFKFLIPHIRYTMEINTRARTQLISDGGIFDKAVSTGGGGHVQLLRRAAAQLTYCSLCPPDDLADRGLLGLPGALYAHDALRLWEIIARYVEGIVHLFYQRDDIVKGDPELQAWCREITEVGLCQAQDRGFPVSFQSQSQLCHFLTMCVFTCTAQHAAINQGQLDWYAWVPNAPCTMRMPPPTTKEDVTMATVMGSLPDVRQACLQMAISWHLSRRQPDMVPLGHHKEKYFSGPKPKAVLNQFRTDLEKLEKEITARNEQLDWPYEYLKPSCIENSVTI
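Hydroperoxide formation by human 12-lipoxygenase from 40 uM arachidonic acid was followed colorimetrically via ferric-xylenol orange complex, using the 573/405 nm absorbance ratio. Enzyme concentration was 150 nM, with 30 min reaction at room temperature.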
IMPase Li inh = membrane-permeable IMPase blocker, potentiated with lithium | Potency, µM (series often up to 59.4 µM), inactives show at the highest dose activity, negative = IMPase inhibition, actives largely listed as inhibitors | 210,000 compounds, 0.35% hits | CHO-M1 cells, IP1 TR-FRET (IP-One), carbachol + lithium;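 note: IP1 builds up when IMPase is blocked and the TR-FRET signal falls; potency is the fitted concentration of half-maximal effect; plate controls were basal vehicle for no effect and high inhibitor control for full effect; nearly all actives have a fitted effect of over 50% in size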
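IP1 accumulation measured by competitive TR-FRET in lysed CHO-M1 cells after 30 min compound exposure at 37C, with a small lithium addition to potentiate weak responses. Hill-equation AC50 from ratio and donor-channel data.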
PNC inhibitor = perinucleolar compartment assembly inhibition; PC3M PTB-GFP, PNC prevalence imaging, 16 h; active compounds read low; activity change (PNC), negative = inhibition, % at 10 µM; 140,000 compounds, 3.1% hits; AID 2417;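 active = readout at or below -70, meaning at least 70% loss of cells showing the perinucleolar compartment, a nuclear body marking cancer cells; inconclusive = readout between -30 and a set limit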;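 note: plate controls were DMSO wells for no effect and camptothecin positive control wells for full effect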
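Compounds are pinned in duplicate onto adhered PC3M cells stably expressing GFP-tagged PTB and incubated 16 h at 37 C. Cells are then fixed, nuclei stained with Hoechst, and PNC-positive cells counted.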
ALOX15B inhib = inhibitors of human 15-lipoxygenase 2 (ALOX15B) | O15296 | purified 15hLO-2, xylenol orange hydroperoxide absorbance | Potency, µM (doses to about 57.1 µM), for inactives: at the highest dose activity change, negative = inhibition, most hits filed as inhibitors | 110,000 compounds, 0.56% hits | AID 881; note: potency is the fitted concentration of half-maximal effect; nearly all actives have a fitted effect of over 60% in size
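Read-out: hydroperoxide product oxidises ferrous iron, measured as xylenol orange complex via the 573-to-405 nm absorbance ratio after 30 min. Reaction: 50 nM enzyme, 15 min compound preincubation, 45 uM arachidonic acid, 90 min RT, Hepes pH 7.5 with Triton X-100.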
The depositor's hits bear a star; ? = inconclusive; / = no result given; ! = repeats disagree; [ ] = dose if it differs, or a comment. Rows were chosen to be rich in hits. Some 5.4% of all compounds tested hit in one or more screens of this group. Unless noted, calls come from the whole dose curve; as a rule, active = well fitted curve in the direction sought with a large enough effect; inconclusive = small, poorly fitted or top-dose-only effect, or another doubt; inactive = no such curve, though single readings can be large; an effect the other way counts as inactive or inconclusive. Unless noted, % is set by controls: 0 for no effect and ±100 for the full control effect.

SMILES	HPGD inh	IMPase cell inh	ALOX12 inhib	IMPase Li inh	PNC inhibitor	ALOX15B inhib
CN(C)c1ccnc(NCc2ccccc2)c1C#N	14µM*	-14	-3%	1%[38.3 µM]	?	8%
N/C(=N\OC(=O)Oc1ccccc1)c1cccc([N+](=O)[O-])c1	-5%	/	-2%	3%	10	/
CCCCNC(=O)C1COc2ccccc2O1 (centres undefined)	16µM*	7	-3%	7%[38.3 µM]	4	12%
O=C(Nc1nccs1)c1cc(-c2ccccc2)nc2ccccc12	18µM*	/	0%	-5%	54	/
O=C(O)CSc1cc(-c2ccccc2)nc2ccccc12	3%	/	-5%[11.4 µM]	-24%	/	1%[11.4 µM]
Nc1nc(N)[n+]([O-])c(N)c1NCO	-9%	/	0%[11.4 µM]	-11%	/	-7%[11.4 µM]
CC(C)(C)NC(=O)c1cccc(NC(=O)c2ccco2)c1	-10%	0	-3%	1%	-100*	/
CCCCN1C(C)=CC(=C2C(=O)c3ccccc3C2=O)C=C1C	/	/	/	12%	/	/
COCc1cc(O)c(O)c(O)c1-c1c(COC)cc(O)c(O)c1O	/	/	/	-20%	/	/
COc1ccc(-c2nc3cnc(N4CCN(C)CC4)nc3n(CCc3ccccc3)c2=O)cc1	/	/	/	-25%	/	-6%
c1ccc(OCc2nnc3sc(C4COc5ccccc5O4)nn23)cc1 (centres undefined)	7.1µM*	10	-3%	-2%[38.3 µM]	3	-25%
CN(c1cccc(NC(=O)COc2ccccc2)c1)S(C)(=O)=O	-17%	-5	-11%	11%[38.3 µM]	-111*	10%[2.29 µM]
O=C(N/N=C/c1ccc(O)cc1)c1cccc(C(F)(F)F)c1	-7%	/	-3%	-1%	1	/
CN(C)CN1CSC(=S)N(CN(C)C)C1	3.2µM*	/	-5%[11.4 µM]	-16%	/	3%[11.4 µM]
O=C(CCCCCn1c(=S)[nH]c2ccccc2c1=O)N1CCOCC1	14µM*	7	-7%	?	11	-5%
CCC(=O)OC1(C)C(=O)C=C2C=C(CCCNC(=O)OC(C)(C)C)OC=C2C1=O (centres undefined)	-8%	/	0%	6%	/	/
CC(C)CC1C(C#N)=C(N)SC(N)=C1C#N	32µM*	-28	-24%	?	?	-9%
Cc1ccc(NC(=O)CSc2nc3ccccc3c(=O)n2Cc2cccs2)cc1	-17%	-6	-5%	13µM*	-7	/
CCOC(=O)Cc1csc(SCC(=O)NC2CCCCC2)n1	?	/	-2%	7%	28	/
COc1ccc(N2CSC3=C(C#N)C(c4cccc(OC)c4OC)CC(=O)N3C2)cc1 (centres undefined)	8.9µM*	-29	-26%	-13%[38.3 µM]	12	13µM*
CCN(CC)S(=O)(=O)c1cc(C(=O)Nc2ccccc2[N+](=O)[O-])ccc1Cl	-7%	/	-11%	12%	41	/
O=[N+]([O-])c1ccc(CCO)cc1	-5%	/	1%	22%	/	-5%
C=CCC(C)(O)/C=C/c1ccccc1 (centres undefined)	-10%	/	/	19%	/	/
CCOC(=O)c1c(NC(=O)Cc2cccs2)sc(C(=O)N2CCCCC2)c1C	7.1µM*	5	-13%	18%[38.3 µM]	22	-7%
CCCCOc1ccccc1NC(=O)CC1Sc2ccccc2NC1=O (centres undefined)	/	-3	/	/	/	/
SMILES	HPGD inh	IMPase cell inh	ALOX12 inhib	IMPase Li inh	PNC inhibitor	ALOX15B inhib
O=C(NCc1cccnc1)C(=O)NCC1OCCN1S(=O)(=O)c1ccc(Cl)cc1 (centres undefined)	-6%	/	2%	3%	-119*	/
CS(=O)(=O)Nc1cccc(-c2cncnc2NCc2ccccc2)c1	/	/	/	-4%	/	?
COCCN(CCOC)S(=O)(=O)c1ccc(C(=O)Nc2nc(-c3ccccc3)c(C(=O)c3ccccc3)s2)cc1	-21%	/	1%	-16%	-14	/
COc1nccnc1NS(=O)(=O)c1ccc(N=Cc2c(C)[nH]n(-c3ccc(C)c(C)c3)c2=O)cc1	22µM*	?	-3%	-12%[38.3 µM]	-12	10%
CCOC(=O)C1CCN(c2c(N3CCN(c4ccccc4OC)CC3)c(=O)c2=O)CC1	?	-3	2%	6%	-82*	/
Cc1nnc(NC(=O)CSCc2ccccc2)s1	-8%	4	3%	26%[38.3 µM]	-106*	-1%
CCNC(=S)N(Cc1cc2cccc(C)c2[nH]c1=O)C1CCCC1	-23%	9	-30%	-4%	-119*	/
O=C(CN1CCCCCCC1)N/N=C/c1ccccc1F	32µM*	/	-6%	9%	?	/
Cn1c(SCc2nnc3n2CCCCC3)nc2ccccc21	25µM*	0	-2%	21%[38.3 µM]	-29	-1%
O=C(NCCCCN1CCCC1)c1ccc(-n2c(=O)c(=O)[nH]c3ccccc32)cc1	-1%	/	-5%	/	/	/
C[N+](C)(CCCOc1ccccc1)c1ccccc1	0%	4[20.6 µM]	0%[25.6 µM]	0%	/	-1%[25.6 µM]
O=C(Nc1ccc(Oc2ccccc2)cc1)C1CCCO1 (centres undefined)	11µM*	10	-1%	6%[38.3 µM]	4	5%
COc1cccc(C(=O)CN2C(=O)C(C)(C)Oc3ccc(C(=O)N4CCCCCC4)cc32)c1	2.2µM*	13	-6%	27%[38.3 µM]	22	4%
CCOC(=O)Cn1c(=N)n(Cc2ccccc2)c2ccccc21	-7%	-13	-5%	-1%[38.3 µM]	2	4%
COc1ccccc1OCCNC1CCCC1	-9%	-3	-8%	7%[38.3 µM]	-98*	3%
Cc1cc(N2C(=O)C(O)=C(C(=O)c3cccs3)C2c2cccc(O)c2)no1 (centres undefined)	-13%	-14	-4%	-28%[38.3 µM]	?	1%
Oc1ccc(/C=N/Nc2nccnc2Cl)c(O)c1	28µM*	8	-22%	47%[38.3 µM]	53	8%
COc1ccc(NS(=O)(=O)c2ccc3nc(-c4ccccc4)[nH]c3c2)cc1	/	7	/	/	/	/
O=C(Nc1ccc(C(=O)N2CCCC2)cc1)c1ccc2c(c1)OCO2	6.3µM*	-2	-1%	21%[38.3 µM]	-17	0%
COc1ccc(C2CC(=O)N3CN(Cc4ccco4)CSC3=C2C#N)cc1 (centres undefined)	13µM*	-7	-16%	-7%[38.3 µM]	13	-29%
COc1ccc(C2=NOC(C(=O)NCc3ccco3)C2)cc1 (centres undefined)	?	0	5%	40%[38.3 µM]	9	6%
CCC(C)(C)C(=O)O[C@@H]1C[C@@H](C)C=C2C=C[C@H](C)[C@H](CC[C@@H]3C[C@@H](O)CC(=O)O3)[C@H]21	-2%	/	-1%	/	/	-3%
CCOc1ncccc1C(=O)Nc1cccc(-c2nnc3n2CCCCC3)c1	/	/	/	14%	/	/
Clc1ccccc1-c1nnc2sc(C3COc4ccccc4O3)nn12 (centres undefined)	20µM*	-2	-4%	-4%	?	-28%
COc1cc(OC)cc(C(=O)N/N=C/c2ccc(OC)c(COc3ccc(F)cc3)c2)c1	?	2	-6%	15%[38.3 µM]	?	17%
